A short description of assay [1]: qHTS assay to identify small molecule antagonists of the thyroid receptor (TR) signaling pathway (AID 743065). Note: nearly all actives have a fitted effect of over 55% in size. Note: potency is the fitted concentration of half-maximal effect. Put shortly: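 Antagonism measured as loss of luciferase signal in GH3 cells stably carrying a TRE-luciferase reporter, co-treated with compound and T3 (1 nM final) for 23.5 h at 37 C. Viability was read in the same well by CellTiter-Fluor.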
For assay [2], the system named is thyroid hormone receptor (rat, GH3 cells). The assay can be described thus: qHTS assay to identify small molecule agonists of the thyroid receptor (TR) signaling pathway (AID 743066; calls by dose curve).
For assay [3], the target named is Estrogen receptor (Homo sapiens) (UniProt P03372). The assay can be described thus: qHTS assay to identify small molecule antagonists of the estrogen receptor alpha (ER-alpha) signaling pathway (AID 743069; active = well fitted curve in the direction sought with a large enough effect in the signal ratio in the repeat runs, not every such curve was filed as active; inconclusive = weak or mixed curves, or effect the other way; inactive = no such curve, though single readings can be large or run the other way; the % refers to the signal ratio; note: potency is the fitted concentration of half-maximal effect). Put shortly: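 Compound effects are measured against 17beta-estradiol stimulation in HEK293 cells with a UAS-controlled beta-lactamase reporter for ER-alpha. Exposure lasts 18 hr at 37C; LiveBLAzer B/G FRET substrate follows for 2 hr at room temperature.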
Sequence of Estrogen receptor (Homo sapiens) (P03372 whole entry, looked up): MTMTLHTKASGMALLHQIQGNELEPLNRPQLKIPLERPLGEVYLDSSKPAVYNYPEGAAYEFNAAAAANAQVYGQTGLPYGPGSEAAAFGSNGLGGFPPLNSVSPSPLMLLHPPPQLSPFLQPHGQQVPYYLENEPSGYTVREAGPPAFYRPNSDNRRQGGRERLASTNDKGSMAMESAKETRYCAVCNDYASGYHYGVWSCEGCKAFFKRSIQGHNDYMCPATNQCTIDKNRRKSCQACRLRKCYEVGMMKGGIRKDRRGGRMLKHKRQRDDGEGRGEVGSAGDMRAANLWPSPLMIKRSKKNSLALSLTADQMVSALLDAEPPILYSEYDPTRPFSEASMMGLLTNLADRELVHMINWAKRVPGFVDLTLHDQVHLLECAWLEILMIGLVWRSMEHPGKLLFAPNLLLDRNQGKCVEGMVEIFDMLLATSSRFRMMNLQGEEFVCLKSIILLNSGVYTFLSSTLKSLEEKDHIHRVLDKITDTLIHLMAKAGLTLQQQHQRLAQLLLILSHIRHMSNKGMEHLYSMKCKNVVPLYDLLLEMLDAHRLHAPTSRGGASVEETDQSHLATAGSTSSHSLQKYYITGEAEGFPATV

Assay [4] in a line: qHTS assay to identify small molecule antagonists of the estrogen receptor alpha (ER-alpha) signaling pathway - cell viability counter screen (AID 743074; calls by dose curve;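 note: HEK293 cells carrying ER-alpha-UAS-bla reporter stimulated with 17beta-estradiol; nearly all actives have a fitted effect of over 45% in size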).
Assay [5] has as its target Estrogen receptor (Homo sapiens) (UniProt P03372). Briefly: qHTS assay to identify small molecule agonists of the estrogen receptor alpha (ER-alpha) signaling pathway using the BG1 cell line (AID 743079). Note: nearly all actives have a fitted effect of over 20% in size. Note: potency is the fitted concentration of half-maximal effect. The following applies: BG1Luc4E2 cells, ERE-luciferase agonist, 22 h; activation: at 70.3 µM (top of the series).
Assay [6] can be described thus: qHTS assay to identify small molecule antagonists of the estrogen receptor alpha (ER-alpha) signaling pathway using the BG1 cell line (AID 743080; calls by dose curve;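 note: BG1 cells stimulated with 17beta-estradiol alongside compound; nearly all actives have a fitted effect of over 25% in size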). Put shortly: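 Endogenous full-length ER-alpha in BG1-Luc-4E2 cells drives a stably integrated 4×ERE luciferase gene; compounds were tested against 17beta-estradiol over 21.5 h, with luminescence and multiplexed viability fluorescence recorded.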

A short description of assay [7]: qHTS assay to identify small molecule antagonists of the estrogen receptor alpha (ER-alpha) signaling pathway using the BG1 cell line - cell viability counter screen (AID 743081).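 Note: compound given together with 17beta-estradiol as the ER stimulus; nearly all actives have a fitted effect of over 45% in size.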
A further assay concerns the target Aromatase (Homo sapiens) (UniProt P11511). Briefly: qHTS assay to identify aromatase inhibitors (AID 743083). Note: nearly all actives have a fitted effect of over 55% in size. Note: potency is the fitted concentration of half-maximal effect.
Assay [8] deals with Estrogen receptor (Homo sapiens) (UniProt P03372). The assay can be described thus: qHTS assay to identify small molecule agonists of the estrogen receptor alpha (ER-alpha) signaling pathway (AID 743075; calls by dose curve; note: potency is the fitted concentration of half-maximal effect).

Molecules are shown by their SMILES. Where a structure was tested more than once in an assay, its records may differ in their call. Activity calls are given as the source filed them. Unless noted, calls come from the whole dose curve; as a rule, active = well fitted curve in the direction sought with a large enough effect in the repeat runs; inconclusive = weak or mixed curves; inactive = no such curve, though single readings can be large; an effect the other way counts as inactive or inconclusive.

Sequence of Aromatase (Homo sapiens) (P11511 whole entry, looked up): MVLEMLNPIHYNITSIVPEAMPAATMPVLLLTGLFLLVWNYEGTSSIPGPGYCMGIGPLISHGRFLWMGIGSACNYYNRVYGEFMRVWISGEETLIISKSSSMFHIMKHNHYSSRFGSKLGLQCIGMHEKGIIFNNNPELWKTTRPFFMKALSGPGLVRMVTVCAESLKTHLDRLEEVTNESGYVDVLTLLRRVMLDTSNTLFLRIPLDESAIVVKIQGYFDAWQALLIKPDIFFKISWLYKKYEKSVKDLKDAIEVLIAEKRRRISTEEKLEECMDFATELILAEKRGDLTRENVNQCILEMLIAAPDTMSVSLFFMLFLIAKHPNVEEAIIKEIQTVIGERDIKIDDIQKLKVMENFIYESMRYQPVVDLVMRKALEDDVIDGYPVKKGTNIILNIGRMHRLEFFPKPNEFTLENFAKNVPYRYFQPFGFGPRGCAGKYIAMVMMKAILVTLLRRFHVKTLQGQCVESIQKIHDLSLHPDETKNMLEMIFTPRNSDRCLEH

For `CC(O)CN(C)C` (stereo not given), the Potency entry in [1], in [2], in assay [3], in assay [4], in assay [6] and in [7] was “inactive” throughout. For the same molecule, in the assay with Aromatase (Homo sapiens), the Potency result was “inactive”. The Potency in assay [5] was 11.9 µM (active).

Take `COc1ccc(C(=O)CCC(=O)O)c2ccccc12`: the Potency entry in assay [1], in [2], in assay [3], in [4], in assay [8] and in assay [5] was “inactive” in each case. The Potency result (in assay [7]; with Aromatase (Homo sapiens)) was “inactive” each time.

Take `NCCC[C@H](N)C(=O)O`: the Potency entry in [1], in [2], in assay [3], in assay [8], in [5] and in [6] was “inactive” in each case. Moreover, the Potency result with Aromatase (Homo sapiens) was “inactive”.

Regarding `CCCCCCCCCCCCCCCC(=O)OC[C@@H](NC(=O)C(Cl)Cl)[C@H](O)c1ccc([N+](=O)[O-])cc1`, the Potency result in assay [1], in [2], in assay [3], in assay [5], in assay [6] and in assay [7] was “inactive” each time. Moreover, the Potency result in the assay with Aromatase (Homo sapiens) is “inactive”.

Regarding `CC1CCC(NC(=O)N(CCCl)N=O)CC1` (stereo not given), the Potency entry in [1], in assay [2], in assay [3], in assay [4], in assay [8] and in [7] was “inactive” throughout. Besides, the Potency result with Aromatase (Homo sapiens) is “inactive”. The Potency in assay [5] was 26.6 µM (active).

`CCC(C)(C)OC(=O)N[C@@H](Cc1c[nH]c2ccccc12)C(=O)N[C@@H](CCSC)C(=O)N[C@@H](CC(=O)O)C(=O)N[C@@H](Cc1ccccc1)C(N)=O`: the Potency result in [1], in [2], in [3], in [4], in assay [8] and in assay [5] was “inactive” in each case. In addition, the Potency result (in assay [6]; with Aromatase (Homo sapiens)) was “inactive” in each case.

Take `C/C(=C(\CCOC(=O)c1ccccc1)SS/C(CCOC(=O)c1ccccc1)=C(/C)N(C=O)Cc1cnc(C)nc1N)N(C=O)Cc1cnc(C)nc1N`: in assay [1], the Potency is 23.7 µM (active). Moreover, the Potency result in assay [2], in assay [3], in [4], in [8], in assay [6] and in assay [7] was “inactive” each time. Moreover, the Potency result with Aromatase (Homo sapiens) is “inactive”.

With `CC(=O)N[C@@H]1C(O[C@H]2O[C@H](C(=O)O)C(O)[C@H](O)[C@H]2O)[C@H](O)[C@@H](CO)O[C@H]1O[C@@H]1C(C(=O)O)O[C@@H](O[C@H]2[C@H](O)[C@@H](CO)OC(O)[C@@H]2NC(C)=O)[C@H](O)[C@H]1O` (stereo not given in full), the Potency entry in assay [1], in assay [2], in assay [3], in assay [4], in [8] and in assay [5] was “inactive” in each case. The Potency entry (in assay [7]; with Aromatase (Homo sapiens)) was “inactive” in each case.

With `C#CCOc1ccc2c(C)cc(=O)oc2c1`, the Potency result in assay [1], in assay [2], in assay [4], in [8], in assay [5] and in assay [7] was “inactive” in each case. Further, the Potency result with Aromatase (Homo sapiens) was “inactive”.

As for `CCOC(=O)Nc1ccc2c(c1)N(C(=O)CN(C)C)c1ccccc1CC2`, the Potency in [1] was 48.6 µM (active). Also, the Potency entry in assay [2] and in assay [4] was “inactive” throughout.

On to `O=C(O)c1cc(N=Nc2ccc(O)c(C(=O)O)c2)ccc1O`, for which the Potency entry in [1], in [2], in assay [4], in assay [8], in assay [5] and in [6] was “inactive” throughout. For the same molecule, the Potency result (in assay [7]; in the assay with Aromatase (Homo sapiens)) was “inactive” throughout.

`CN[C@@H]1[C@H](O[C@H]2[C@H](O[C@H]3[C@H](O)[C@@H](O)[C@H](N=C(N)N)[C@@H](O)[C@@H]3N=C(N)N)O[C@@H](C)[C@]2(O)C=O)O[C@@H](CO)[C@H](O)[C@H]1O`: the Potency entry in [1], in assay [2], in assay [3], in [4], in assay [8] and in assay [5] was “inactive” in each case. Also, the Potency result (in [7]; with Aromatase (Homo sapiens)) was “inactive” each time.

Take `C=CCOc1ccc(CC(=O)O)cc1Cl`: the Potency entry (in [1]; in assay [2]; in [4]; in assay [6]; in [7]; with Aromatase (Homo sapiens)) was “inactive” in each case. Also, the Potency is 3.79 µM [inconclusive] (active) in [8] and 0.266 µM (active) in assay [5].

Take `O=C(OC[C@H]1O[C@](O)(COC(=O)c2cccnc2)[C@@H](OC(=O)c2cccnc2)[C@@H]1OC(=O)c1cccnc1)c1cccnc1`: the Potency result in assay [1], in [2], in assay [4], in [8], in assay [5] and in assay [6] was “inactive” in each case. For the same molecule, the Potency entry (in [7]; with Aromatase (Homo sapiens)) was “inactive” in each case.

In the case of `CCCCCCCN(CC)CCCC(O)c1ccc(NS(C)(=O)=O)cc1` (stereo not given), the Potency in assay [1] is 21.1 µM (active). In addition, the Potency entry in [2] and in [4] was “inactive” each time.

Regarding `O=[N+]([O-])c1ccc(Oc2ccc(N=C=S)cc2)cc1`, the figures for the Potency (in assay [1]; in [3]; with Aromatase (Homo sapiens)) were 29.8 µM (active), 0.848 µM [inconclusive] (active) and 26.6 µM (active), respectively. Further, the Potency entry in [2], in assay [4] and in [8] was “inactive” in each case.

Take `COc1cc([C@@H]2c3cc4c(cc3C(O[C@@H]3O[C@@H]5CO[C@@H](C)O[C@H]5[C@H](O)[C@H]3O)C3COC(=O)[C@@H]32)OCO4)cc(OC)c1OP(=O)(O)O` (stereo not given in full): the Potency was 11.9 µM (active) in [1]; 11.9 µM (active) and inactive in [5]. In addition, the Potency entry (in assay [2]; in assay [3]; in [8]; in [6]; with Aromatase (Homo sapiens)) was “inactive” each time.

For the molecule `CO/N=C(\C(=O)N[C@@H]1C(=O)N2C(C(=O)OCOC(=O)C(C)(C)C)=C(/C=C\c3scnc3C)CS[C@H]12)c1csc(N)n1`, the Potency entry in [1], in assay [2], in assay [4], in assay [8], in assay [5] and in assay [6] was “inactive” in each case. In addition, the Potency result (in assay [7]; with Aromatase (Homo sapiens)) was “inactive” each time.

On to `CC1(C)S[C@@H]2[C@H](NC(=O)[C@H](NC(=O)N3CCN(S(C)(=O)=O)C3=O)c3ccccc3)C(=O)N2[C@H]1C(=O)O`, for which the Potency result in assay [1], in assay [2], in assay [3], in [4], in assay [8] and in [6] was “inactive” in each case. Further, the Potency result (in assay [7]; in the assay with Aromatase (Homo sapiens)) was “inactive” throughout. The Potency in [5] was 11.9 µM (active).

Take `C[C@@](Cc1ccc(O)c(O)c1)(NN)C(=O)O`: the Potency entry in [1], in assay [2], in assay [3], in assay [4], in assay [8] and in assay [6] was “inactive” each time. Besides, the Potency entry (in [7]; in the assay with Aromatase (Homo sapiens)) was “inactive” in each case.

(Values after PubChem BioAssay (Tox21).)
